Many of the other results were omitted from the sample, so hits are more common in it than they were.
mHTT-CaM PPI inh – inhibitors of human mutant huntingtin-calmodulin interaction; P42858; AlphaScreen His-mHTT/GST-CaM binding, luminescence; inhibition, % at 15 µM; hit rate 3.6% among 190,000; AID 1671202;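 further: 0% = both proteins with DMSO and 100% = one protein alone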
Pf apPOL inh – Pf-apPOL DNA polymerase inhibition; Recombinant Pf-apPOL, molecular beacon fluorescence, 1.5 h; inhibition, % at 10 µM; hit rate 0.25% among 210,000; AID 1794808
* = called active by the depositor; / = not tested or not shown. No stated cut-off is given here; in the data, active means inhibition above about 50%; inactive means the rest.

SMILES	mHTT-CaM PPI inh	Pf apPOL inh
Cc1ccc(C2=NC(=O)/C(=C\c3cc(O)c(O)c(Br)c3)S2)cc1	95*	10
N=c1c2cnn(-c3ccccc3)c2ncn1NC(=S)Nc1ccc(Cl)cc1Cl	/	-416
O=C(Nc1nc2n(n1)C(c1ccccc1)C=C(c1ccc(Cl)cc1)N2)c1ccco1 (stereo not given)	49	0
COc1ccc([N+](=O)[O-])cc1NC(=O)c1sc2nc(C)nc(N3CCC(C)CC3)c2c1C	-4	3
O=C(NC(Nc1ccc([N+](=O)[O-])cc1)C(Cl)(Cl)Cl)c1ccccc1 (stereo not given)	44	-8
CCC(C)NC(=O)c1cnn2c(C)c(Cc3ccccc3C)c(C)nc12 (stereo not given)	87*	-4
COc1ccc(Cl)cc1NC(=O)C1CCC(CNS(C)(=O)=O)CC1 (stereo not given)	-4	-10
O=C(NCc1ccc(F)cc1F)C1CC(=O)N(CCc2ccccc2)C1 (stereo not given)	-7	-7
Cc1ccccc1NC(=O)CSc1nccn1-c1cccc(C(=O)Nc2ccccc2)c1	60*	-7
CCc1ccc(N2C(=O)NC(=O)/C(=C\c3ccc(OCC(=O)O)c(OC)c3)C2=O)cc1	6	-5
CCCn1c(C(=O)N2CCOCC2)cc2sc(Br)cc21	24	-13
O=C(NCc1ccc(F)cc1)c1ccc(NC(=O)N2CC3CCCN3c3ccccc32)cc1 (stereo not given)	54*	-1
Clc1ccc(C2Oc3ccccc3C3=C2C(c2cccs2)n2ncnc2N3)cc1 (stereo not given)	56*	-8
CC(=O)N1CCc2nc3cc(-c4ccccc4Cl)[nH]n3c(=O)c2C1	-2	2
CSCCn1c(-c2ccccc2)cc(C(=O)Nc2ccc3c(c2)OCCO3)c1C	/	3
CCn1c(=N)c(C(=O)NC(C)c2ccccc2)cc2c(=O)n3cccc(C)c3nc21 (stereo not given)	0	-6
O=C1NC2(CCN(Cc3ccc(Cl)cc3)CC2)N=C1c1ccccc1	55*	-3
Cc1ccc(-n2nc3c(c2NC(=O)c2ccc(F)cc2)CSC3)c(C)c1	28	57*
CC(C)(C)c1ccc(C=C2SC(=S)N(CCC(=O)O)C2=O)cc1	34	1
COc1ccccc1C=C1Oc2c(ccc3c2CN(Cc2ccncc2)CO3)C1=O	5	-30
O=C1Nc2ccc(F)cc2/C1=C/c1ccccc1F	21	-7
COc1ccc(CCNS(=O)(=O)c2ccc(C)cc2)cc1OC	-6	-5
COc1ccccc1C1CC(c2cccc(F)c2)=NN1C(=O)CN1CCOCC1 (stereo not given)	66*	-3
CC1CCN(C(=O)c2cc3c(s2)CCC(C(=O)Nc2ccc4c(c2)OCO4)C3)CC1 (stereo not given)	10	-3
CCN(CC)CCNC(=O)CN1C(=O)/C(=C/c2ccc(C(F)(F)F)cc2)Sc2ccccc21	100*	-4
SMILES	mHTT-CaM PPI inh	Pf apPOL inh
Cc1ccccc1NC(=O)c1ccn2c(-c3cc(F)cc(F)c3)nnc2c1	-1	-2
COc1cccc(C(CC(=O)NCc2cccnc2)NS(=O)(=O)c2ccc(C)cc2)c1OC (stereo not given)	-8	-5
Cc1nc(N2CCOCC2)c2c(C)c(C(=O)Nc3ccc(Br)cc3C)sc2n1	-2	-2
Cc1ccc(NC(=O)Cn2[nH]c3c(cnc4ccc(Cl)cc43)c2=O)cc1	-7	-2
COCCCNC(=O)c1ccc(C(C)C)cc1	-3	-3
COc1ccc(-c2csc(/C(C#N)=C/Nc3ccc(S(N)(=O)=O)cc3)n2)cc1OC	4	-1
CCN1CCN(c2nc(Cc3ccccc3)nc3sc4c(c23)CCCC4)CC1	66*	-6
O=C(COc1ccc(F)cc1)N1CCN(C(=O)COc2ccc(F)cc2)CC1	-2	7
Cc1ccc(S(=O)(=O)N2CCC(CCNC(=O)Nc3ccccc3)CC2)cc1	53*	-3
Cc1ccc(/C=C2\SC(c3ccccc3)=NC2=O)o1	56*	-6
c1cc(-c2noc(C3CCC3)n2)cc(N2CCOCC2)n1	-29	-5
CCNC(=O)CN1CCN(Cc2ccc3c(c2)OCO3)CC1	3	-3
COc1ccc(NC(=O)N2CCc3c(c4ccccc4n3C)C2)cc1	51*	-4
O=C(Nc1ccc(F)cc1F)NC1(c2nc(-c3ccsc3)no2)CCCCC1	-9	3
CC(=O)c1cccc(NC(=O)C(Cl)Cl)c1	-1	2
COC(=O)c1ccc(Cl)cc1NC(=O)N1CCN(C)c2ccccc21	48	-3
COc1cccc(OCCSc2nc3ccccc3s2)c1	96*	-7
Cc1nccn1CC(C)C(=O)O (stereo not given)	0	1
CC1CC(C)CN(C(=O)c2ccc(S(=O)(=O)c3ccccc3)cc2)C1 (stereo not given)	1	-15
CC1C[N+](C)(CC(O)COc2ccc(C(C)(C)CC(C)(C)C)cc2)CC(C)O1 (stereo not given)	52*	-2
COCCn1cnc2sc(C(=O)Nc3cccc(C(F)(F)F)c3)c(C)c2c1=O	19	-3
CC(O)CNC(CC(=O)Nc1cccc(O)c1)C(=O)O (stereo not given)	-4	1
O=C1C2CCCC2=NN1c1ccccc1 (stereo not given)	-16	5
Cc1ccc(NC(=O)C2CCN(c3cc(C(=O)N4CCCC4)ccn3)CC2)c(C)c1	7	0
CN(C)c1cc(N2CCCC(NC(=O)c3ccnn3C)C2)ncn1 (stereo not given)	3	-6
SMILES	mHTT-CaM PPI inh	Pf apPOL inh
CC(=O)NC(=O)c1cc2ccccc2oc1=Nc1ccc(Cl)cc1	5	11
CN(C)CCCNC(=O)c1cc2c(n1C)CCN(Cc1ccc(F)cc1)C2	96*	2
Cc1ccc2nc(NC(=O)c3ccc(S(=O)(=O)N4CCCC4)cc3)sc2c1	-5	-3
O=C1S/C(=C\c2ccccc2F)C(=O)N1CNc1cccc([N+](=O)[O-])c1	-2	-2
COc1ccc(S(=O)(=O)NCCNc2nc(C)cc(N(C)C)n2)c(OC)c1	-7	-6
O=C(Nc1ccc(Br)cc1F)N1CCCC1c1ccccc1F (stereo not given)	-13	-4
CCn1ccc2sc(C)c(C(=O)N3CCC(N4CCCCC4)CC3)c2c1=O	22	-14
Cc1cccc(CN2CCc3nc(N4CCCC4)ncc3C2)c1	84*	8
COc1ccc(C)cc1NC(=O)CN1CCc2ccccc2C1C(=O)N1CCC(C)CC1 (stereo not given)	61*	-5
O=C(Nc1nnc(-c2ccno2)o1)c1ccc2c(c1)OCO2	96*	40
Cc1ccc2[nH]c(=O)c(CCC(=O)N3CCSCC3)cc2c1	-2	-7
CNc1ccc(OC)c2c1C(=O)c1ccccc1C2=O	82*	-82
COc1cc2c(cc1OC)C(COc1ccc(F)cc1)N(C(=O)c1cccc(F)c1)CC2 (stereo not given)	76*	-1
O=C(SCc1cccc(C(F)(F)F)c1)c1ccc(Cl)c(Cl)c1	/	3
O=C(NCc1ccco1)N1CCc2nc3cc(-c4ccccc4Cl)[nH]n3c(=O)c2C1	68*	27
O=S(=O)(Nc1cccc(F)c1)c1ccc(-c2ccccc2)cc1	79*	-4
COc1ccccc1C(=O)N1CCN(C(=O)c2cccc(Cl)c2)CC1	-2	-14

High-throughput results as filed in PubChem BioAssay.
